About 83,000 compounds went through this panel and 20% of them were active in at least one assay; those are over-represented in the sample as a whole.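 The test compound was applied at a single concentration to cells in 96-well plates for 48 hours, and percent growth was recorded.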 Active and inactive are the calls of the source. How the source made its calls: active means growth percent below 10; inactive means the rest.
Assays:
Assay in all cases: NCI-60 one-dose screen, 48 h (100 = growth as untreated, 0 = no growth, -100 = all killed)
Conditions in all cases: 10 µM unless noted
[1] = system: DU-145 prostate
[2] = system: K-562 leukemia
[3] = system: MALME-3M melanoma
[4] = system: MDA-MB-231 breast
[5] = system: RXF 393 renal
[6] = system: SF-268 CNS
[7] = system: SF-295 CNS
[8] = system: SF-539 CNS
[9] = system: UACC-257 melanoma
[10] = system: M14 melanoma
[11] = system: HCT-15 colon
[12] = system: HT29 colon
[13] = system: SNB-75 CNS
[14] = system: SNB-19 CNS
[15] = system: U251 CNS
[16] = system: PC-3 prostate
[17] = system: SK-MEL-5 melanoma
[18] = system: UACC-62 melanoma
[19] = system: LOX IMVI melanoma
[20] = system: SK-MEL-28 melanoma

Measured: growth

Cc1ccc(C(=O)CSc2nc(-c3ccc(Br)cc3)c(C#N)c(=O)[nH]2)cc1
inactive: [1] 104% | [2] 53.3% | [3] 93% | [4] 96.4% | [5] 99.1% | [6] 97.5% | [7] 106% | [8] 94.8% | [9] 98.7% | [10] 92.7% | [11] 105% | [12] 93.9% | [13] 64.5% | [14] 96.7% | [15] 105% | [16] 90.9% | [17] 97.2% | [18] 97.1% | [19] 98%

COC(=O)[C@]12CC[C@@H](C)[C@H](C)[C@@H]1C1=CC[C@@H]3[C@@]4(C)C(C=O)=C[C@@](C)(COC(=O)c5ccco5)C4=CC[C@@]3(C)[C@]1(C)CC2
active: [3] -43.5% | [4] -8.21% | [5] -56.3% | [6] -10.9% | [8] -15.3% | [9] -34.6% | [10] -33.9% | [11] -31.9% | [12] -0.473% | [15] -4.29% | [17] -87.1% | [18] -11.1% | [19] -86.3% | [20] -45.5%
inactive: [1] 10.7% | [2] 11.1% | [7] 11.7% | [13] 20% | [14] 36.5% | [16] 14.1%

c1csc(-c2c3ccc(=[N+]4CCCCC4)cc-3oc3cc(N4CCCCC4)ccc23)c1
active: [1] -96.6% | [2] -29.5% | [3] -58.8% | [4] -50.9% | [5] -97% | [6] -88.8% | [7] -53.7% | [8] -91.3% | [9] -69.8% | [10] -87.8% | [11] -70% | [12] -74.2% | [13] -47.4% | [14] -87.6% | [15] -71.7% | [16] -65.7% | [17] -90.5% | [18] -76.1% | [19] -76.2%

COc1ccc2oc3c(C)c4c(c(C)c3c2c1)C(=O)N(Cc1ccccc1)C4=O
inactive: [1] 97.1% | [2] 92.3% | [3] 92.5% | [4] 90.3% | [5] 99% | [6] 87.8% | [7] 101% | [8] 89.7% | [9] 105% | [10] 92.9% | [11] 101% | [12] 96.1% | [13] 85.9% | [14] 95.1% | [15] 83.5% | [16] 85.5% | [17] 99.6% | [18] 92.5% | [19] 94%

CSc1n(Cc2ccc3ccccc3c2)c(C)c[n+]1Cc1ccc2ccccc2c1
inactive: [11] 24.4%
active: [1] -12.8% | [2] 8.26% | [3] -25.1% | [4] -30.8% | [5] -26.1% | [6] -11.7% | [7] -23.3% | [8] 8.44% | [9] -41.5% | [10] -14.3% | [12] -11.2% | [13] -32.4% | [14] 3.42% | [15] 2.53% | [16] 0.0083% | [17] -95.8% | [18] -56.2% | [19] -91.5% | [20] -9.19%

COc1ccc(-c2ccc3c(c2)sc2nc(-c4ccc(F)cc4)cn23)cc1
inactive: [1] 60.3% | [2] 76.6% | [3] 101% | [4] 93.5% | [5] 98.8% | [6] 110% | [7] 32.5% | [8] 100% | [9] 80.9% | [10] 98% | [11] 74.9% | [12] 82.8% | [13] 98.9% | [14] 103% | [15] 83.3% | [16] 81.7% | [17] 33.1% | [18] 65% | [19] 102%

CCOP(=O)(OCC)C1CP(=O)(c2ccccc2)CC(C)=C1Cl (stereo not given)
inactive: [1] 104% | [2] 93.4% | [3] 90.9% | [4] 95% | [5] 78.1% | [6] 104% | [7] 96.7% | [8] 104% | [9] 92.2% | [10] 63.2% | [11] 102% | [12] 118% | [13] 90.9% | [14] 104% | [15] 96.9% | [16] 90% | [17] 103% | [18] 95.1% | [19] 88.9% | [20] 104%

CC(=O)O[C@]1(C(C)=O)CCC2C3C[C@H](C)C4=CC(=O)CC[C@]4(C)C3CC[C@@]21C (stereo not given in full)
inactive: [1] 117% | [2] 96% | [3] 82.8% | [4] 71% | [5] 119% | [6] 108% | [7] 95.7% | [8] 94.1% | [9] 107% | [10] 89% | [11] 92.3% | [12] 87.7% | [13] 96% | [14] 96.4% | [15] 104% | [16] 68.4% | [17] 81.8% | [18] 79.3% | [19] 95.7%
